We go through seven compounds from ChEMBL document CHEMBL1961873, “Compounds: GSK PKIS; Assays: Nanosyn kinase panel” (2012).

The term inhibition denotes the relative decrease from the control value, in per cent.

Experiment [1] deals with Dual specificity protein kinase CLK3 (Homo sapiens) (UniProt P49761). The note with it: at 1 µM.
Experiment [2] has as its target Dual specificity tyrosine-phosphorylation-regulated kinase 1A (Homo sapiens) (UniProt Q13627). Conditions: at 0.1 µM.
Experiment [3] shares this target. Conditions: at 1 µM.
Experiment [4] deals with Dual specificity tyrosine-phosphorylation-regulated kinase 1B (Homo sapiens) (UniProt Q9Y463). Conditions: at 0.1 µM.
The target is the same in experiment [5]. The note with it: at 1 µM.
Experiment [6] has as its target T1, Dual specificity tyrosine-phosphorylation-regulated kinase 2 (Homo sapiens) (UniProt Q92630).
T1 sequence (whole entry): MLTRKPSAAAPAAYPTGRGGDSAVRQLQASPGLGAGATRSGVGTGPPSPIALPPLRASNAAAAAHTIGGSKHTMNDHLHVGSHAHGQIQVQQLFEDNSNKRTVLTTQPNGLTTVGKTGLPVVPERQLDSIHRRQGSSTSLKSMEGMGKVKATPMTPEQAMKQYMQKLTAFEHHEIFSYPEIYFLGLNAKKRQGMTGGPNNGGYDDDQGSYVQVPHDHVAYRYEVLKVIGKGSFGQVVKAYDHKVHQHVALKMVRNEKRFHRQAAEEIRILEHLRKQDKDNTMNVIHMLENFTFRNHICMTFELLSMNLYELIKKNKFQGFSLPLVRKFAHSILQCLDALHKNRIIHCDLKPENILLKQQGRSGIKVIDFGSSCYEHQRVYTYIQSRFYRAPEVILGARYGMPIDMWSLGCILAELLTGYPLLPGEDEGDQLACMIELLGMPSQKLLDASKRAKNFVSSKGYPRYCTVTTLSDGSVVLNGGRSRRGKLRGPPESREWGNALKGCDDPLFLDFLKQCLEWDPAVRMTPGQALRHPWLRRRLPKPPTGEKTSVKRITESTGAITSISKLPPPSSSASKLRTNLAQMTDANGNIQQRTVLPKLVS
Conditions: at 0.1 µM.

The target of experiment [7] is T1, Dual specificity tyrosine-phosphorylation-regulated kinase 2 (Homo sapiens). The note with it: at 1 µM.
For experiment [8], the target named is Glycogen synthase kinase-3 alpha (Homo sapiens) (UniProt P49840). The note with it: at 0.1 µM.
Experiment [9] has the same target. Conditions: at 1 µM.
Experiment [10] has as its target Glycogen synthase kinase-3 beta (Homo sapiens) (UniProt P49841). Conditions: at 0.1 µM.
Experiment [11] has the same target. The note with it: at 1 µM.
The target of experiment [12] is Homeodomain-interacting protein kinase 1 (Homo sapiens) (UniProt Q86Z02). The note with it: at 0.1 µM.
For experiment [13] the target is unchanged. The note with it: at 1 µM.
The target of experiment [14] is T2, Homeodomain-interacting protein kinase 4 (Homo sapiens) (UniProt Q8NE63).
T2 sequence (whole entry): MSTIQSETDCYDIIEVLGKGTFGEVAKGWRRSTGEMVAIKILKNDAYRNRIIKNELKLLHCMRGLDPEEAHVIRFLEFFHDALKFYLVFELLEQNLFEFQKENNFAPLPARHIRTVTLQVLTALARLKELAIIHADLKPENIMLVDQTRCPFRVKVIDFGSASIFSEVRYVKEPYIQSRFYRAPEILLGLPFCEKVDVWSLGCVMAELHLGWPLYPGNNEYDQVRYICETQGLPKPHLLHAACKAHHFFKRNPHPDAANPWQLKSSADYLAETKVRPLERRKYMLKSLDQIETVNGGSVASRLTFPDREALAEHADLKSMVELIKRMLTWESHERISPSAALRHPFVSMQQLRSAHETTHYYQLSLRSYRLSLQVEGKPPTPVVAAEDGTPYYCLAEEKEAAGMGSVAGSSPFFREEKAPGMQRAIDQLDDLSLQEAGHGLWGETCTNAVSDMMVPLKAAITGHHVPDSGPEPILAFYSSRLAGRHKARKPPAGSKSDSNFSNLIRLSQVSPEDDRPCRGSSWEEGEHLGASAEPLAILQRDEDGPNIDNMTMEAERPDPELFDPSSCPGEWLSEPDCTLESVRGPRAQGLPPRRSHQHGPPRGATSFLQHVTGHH
Conditions: at 0.1 µM.

Experiment [15] deals with T2, Homeodomain-interacting protein kinase 4 (Homo sapiens). The note with it: at 1 µM.
Experiment [16] concerns the target Mitogen-activated protein kinase 9 (Homo sapiens) (UniProt P45984). The note with it: at 0.1 µM.
The target is the same in experiment [17]. The note with it: at 1 µM.
Experiment [18] has as its target Mitogen-activated protein kinase 1 (Homo sapiens) (UniProt P28482). Conditions: at 0.1 µM.
Experiment [19] shares this target. Conditions: at 1 µM.
Experiment [20] concerns the target Mitogen-activated protein kinase 3 (Homo sapiens) (UniProt P27361). The note with it: at 0.1 µM.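 Also: each value is a mean inhibition figure.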

Mitogen-activated protein kinase 3 (Homo sapiens), sequence (P27361 whole entry): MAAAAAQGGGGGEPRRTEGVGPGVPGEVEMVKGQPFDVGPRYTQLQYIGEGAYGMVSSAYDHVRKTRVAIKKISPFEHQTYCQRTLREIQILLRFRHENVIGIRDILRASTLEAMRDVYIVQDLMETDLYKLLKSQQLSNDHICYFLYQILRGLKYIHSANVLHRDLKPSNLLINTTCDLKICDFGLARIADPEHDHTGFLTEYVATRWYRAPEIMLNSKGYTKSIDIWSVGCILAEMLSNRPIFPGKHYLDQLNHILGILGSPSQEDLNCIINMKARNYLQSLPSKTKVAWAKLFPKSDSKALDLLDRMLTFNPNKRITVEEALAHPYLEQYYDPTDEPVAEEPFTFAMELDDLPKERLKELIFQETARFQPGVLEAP
Dual specificity protein kinase CLK3 (Homo sapiens), sequence (P49761 whole entry, looked up): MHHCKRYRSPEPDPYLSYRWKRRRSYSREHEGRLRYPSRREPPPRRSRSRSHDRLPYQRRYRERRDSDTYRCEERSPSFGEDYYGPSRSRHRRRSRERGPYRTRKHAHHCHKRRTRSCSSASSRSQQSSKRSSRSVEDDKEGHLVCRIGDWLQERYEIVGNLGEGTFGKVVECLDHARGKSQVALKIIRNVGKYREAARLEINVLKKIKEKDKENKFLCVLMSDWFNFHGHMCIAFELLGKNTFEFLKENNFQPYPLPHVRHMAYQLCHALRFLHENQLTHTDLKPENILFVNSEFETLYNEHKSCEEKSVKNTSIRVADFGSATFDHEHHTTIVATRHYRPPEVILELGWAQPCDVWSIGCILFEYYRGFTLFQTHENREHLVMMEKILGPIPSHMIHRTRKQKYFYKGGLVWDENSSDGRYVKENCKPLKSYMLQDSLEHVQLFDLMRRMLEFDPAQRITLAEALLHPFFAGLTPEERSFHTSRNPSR
Glycogen synthase kinase-3 alpha (Homo sapiens), sequence (P49840 2-483 limits assumed): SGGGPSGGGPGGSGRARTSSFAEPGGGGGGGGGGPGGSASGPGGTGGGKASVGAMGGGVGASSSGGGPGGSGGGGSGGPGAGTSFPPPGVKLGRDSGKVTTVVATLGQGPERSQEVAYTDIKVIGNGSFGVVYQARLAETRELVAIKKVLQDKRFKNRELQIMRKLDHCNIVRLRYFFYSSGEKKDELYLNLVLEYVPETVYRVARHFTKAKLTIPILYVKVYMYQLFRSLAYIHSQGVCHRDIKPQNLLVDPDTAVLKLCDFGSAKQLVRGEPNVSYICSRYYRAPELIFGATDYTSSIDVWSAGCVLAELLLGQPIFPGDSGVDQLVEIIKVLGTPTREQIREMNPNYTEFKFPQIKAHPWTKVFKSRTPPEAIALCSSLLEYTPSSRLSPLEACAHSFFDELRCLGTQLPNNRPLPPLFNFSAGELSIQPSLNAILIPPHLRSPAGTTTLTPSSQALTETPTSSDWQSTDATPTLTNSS
Homeodomain-interacting protein kinase 1 (Homo sapiens), sequence (Q86Z02 whole entry, looked up): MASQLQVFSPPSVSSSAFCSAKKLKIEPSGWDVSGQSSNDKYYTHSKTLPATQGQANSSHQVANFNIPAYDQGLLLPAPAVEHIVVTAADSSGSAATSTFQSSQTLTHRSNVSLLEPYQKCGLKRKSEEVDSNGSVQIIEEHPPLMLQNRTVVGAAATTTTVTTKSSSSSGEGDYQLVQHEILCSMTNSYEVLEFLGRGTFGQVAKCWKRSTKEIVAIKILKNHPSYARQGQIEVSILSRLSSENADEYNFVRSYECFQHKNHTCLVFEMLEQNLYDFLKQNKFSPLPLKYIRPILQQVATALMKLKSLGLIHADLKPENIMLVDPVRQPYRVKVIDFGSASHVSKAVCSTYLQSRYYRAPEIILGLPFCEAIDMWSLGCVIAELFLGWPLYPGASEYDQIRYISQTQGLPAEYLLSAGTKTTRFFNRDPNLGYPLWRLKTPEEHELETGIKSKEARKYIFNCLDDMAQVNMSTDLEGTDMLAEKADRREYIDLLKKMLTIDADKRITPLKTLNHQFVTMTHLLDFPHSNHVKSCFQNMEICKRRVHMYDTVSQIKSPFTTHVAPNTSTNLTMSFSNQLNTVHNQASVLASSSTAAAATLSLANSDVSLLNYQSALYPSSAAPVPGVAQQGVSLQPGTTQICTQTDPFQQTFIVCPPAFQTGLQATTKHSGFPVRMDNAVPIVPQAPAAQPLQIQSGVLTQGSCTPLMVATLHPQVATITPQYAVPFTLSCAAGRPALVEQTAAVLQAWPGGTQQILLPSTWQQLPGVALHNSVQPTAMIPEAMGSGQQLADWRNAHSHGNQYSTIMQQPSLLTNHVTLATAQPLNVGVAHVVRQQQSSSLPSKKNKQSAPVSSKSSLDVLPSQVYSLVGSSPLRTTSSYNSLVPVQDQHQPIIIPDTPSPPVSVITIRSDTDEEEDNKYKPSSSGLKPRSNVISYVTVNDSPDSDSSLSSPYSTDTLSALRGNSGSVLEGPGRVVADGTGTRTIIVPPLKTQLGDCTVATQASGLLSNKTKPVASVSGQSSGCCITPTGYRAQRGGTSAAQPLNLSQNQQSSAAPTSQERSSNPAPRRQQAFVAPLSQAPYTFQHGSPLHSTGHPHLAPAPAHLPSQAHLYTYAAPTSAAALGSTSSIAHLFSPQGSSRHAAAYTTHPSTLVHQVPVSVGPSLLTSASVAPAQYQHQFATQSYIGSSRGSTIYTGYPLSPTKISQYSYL
Mitogen-activated protein kinase 9 (Homo sapiens), sequence (P45984 whole entry, looked up): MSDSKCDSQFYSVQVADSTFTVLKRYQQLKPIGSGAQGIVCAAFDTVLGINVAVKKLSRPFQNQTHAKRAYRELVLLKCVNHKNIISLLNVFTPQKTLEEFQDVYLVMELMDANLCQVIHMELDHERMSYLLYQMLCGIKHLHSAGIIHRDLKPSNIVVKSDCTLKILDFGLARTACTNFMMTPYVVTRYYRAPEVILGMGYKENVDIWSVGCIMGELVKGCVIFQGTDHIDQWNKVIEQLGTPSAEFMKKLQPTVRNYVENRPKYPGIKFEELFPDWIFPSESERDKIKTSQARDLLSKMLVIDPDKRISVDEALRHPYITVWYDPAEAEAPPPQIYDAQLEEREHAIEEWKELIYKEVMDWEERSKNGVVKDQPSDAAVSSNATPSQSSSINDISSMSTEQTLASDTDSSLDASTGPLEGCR
Glycogen synthase kinase-3 beta (Homo sapiens), sequence (P49841 whole entry, looked up): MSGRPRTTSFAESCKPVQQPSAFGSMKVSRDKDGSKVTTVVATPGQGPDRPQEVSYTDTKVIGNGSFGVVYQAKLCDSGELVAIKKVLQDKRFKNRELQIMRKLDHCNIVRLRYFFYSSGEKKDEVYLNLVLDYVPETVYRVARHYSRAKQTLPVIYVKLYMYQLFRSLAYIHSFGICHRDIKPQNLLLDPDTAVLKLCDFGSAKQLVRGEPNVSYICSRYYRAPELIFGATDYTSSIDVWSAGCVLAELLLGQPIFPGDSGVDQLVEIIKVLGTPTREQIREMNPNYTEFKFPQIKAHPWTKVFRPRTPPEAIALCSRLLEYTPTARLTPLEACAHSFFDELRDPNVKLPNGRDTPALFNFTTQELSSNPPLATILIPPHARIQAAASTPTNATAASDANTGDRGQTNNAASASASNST
Dual specificity tyrosine-phosphorylation-regulated kinase 1B (Homo sapiens), sequence (Q9Y463 whole entry, looked up): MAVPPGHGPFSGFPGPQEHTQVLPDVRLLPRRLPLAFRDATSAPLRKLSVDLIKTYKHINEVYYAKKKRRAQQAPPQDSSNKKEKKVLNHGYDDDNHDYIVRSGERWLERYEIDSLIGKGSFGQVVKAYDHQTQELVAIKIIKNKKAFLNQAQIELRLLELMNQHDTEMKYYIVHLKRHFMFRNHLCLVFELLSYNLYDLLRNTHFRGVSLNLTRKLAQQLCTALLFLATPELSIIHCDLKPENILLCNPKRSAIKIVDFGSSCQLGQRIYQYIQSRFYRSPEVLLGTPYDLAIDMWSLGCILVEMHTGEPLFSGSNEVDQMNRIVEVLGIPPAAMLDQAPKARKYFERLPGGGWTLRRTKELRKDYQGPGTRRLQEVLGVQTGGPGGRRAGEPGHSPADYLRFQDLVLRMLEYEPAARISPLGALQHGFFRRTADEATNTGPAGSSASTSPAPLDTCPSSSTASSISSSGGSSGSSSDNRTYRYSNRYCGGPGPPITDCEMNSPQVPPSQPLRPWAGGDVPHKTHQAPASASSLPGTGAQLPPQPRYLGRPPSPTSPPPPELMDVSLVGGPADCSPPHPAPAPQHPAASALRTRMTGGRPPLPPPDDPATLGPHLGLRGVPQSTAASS
Mitogen-activated protein kinase 1 (Homo sapiens), sequence (P28482 whole entry): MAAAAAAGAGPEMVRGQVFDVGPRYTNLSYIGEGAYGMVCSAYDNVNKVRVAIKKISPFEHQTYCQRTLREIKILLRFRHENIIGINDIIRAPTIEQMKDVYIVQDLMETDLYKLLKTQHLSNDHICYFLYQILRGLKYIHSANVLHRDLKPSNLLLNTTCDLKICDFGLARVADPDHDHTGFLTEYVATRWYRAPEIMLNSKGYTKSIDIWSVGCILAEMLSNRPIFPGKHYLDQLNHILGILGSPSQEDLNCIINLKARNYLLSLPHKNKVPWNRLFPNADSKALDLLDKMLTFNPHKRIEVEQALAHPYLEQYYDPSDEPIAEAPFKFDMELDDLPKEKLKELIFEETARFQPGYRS

As to `NS(=O)(=O)c1ccc(-c2ccc3c(NC(=O)C4CC4)n[nH]c3c2)cc1`, the inhibition was determined as 2.75% in experiment [1]; 2.37% in [2]; 5.69% in [3]; 0.86% in experiment [4]; 3.29% in [5]; 1.63% in experiment [6]. Also, the inhibition in experiment [7] is 3.47%; in [8] it was 5.27%; in experiment [9] it was 8.87%; in [10] it was 4.15%; in experiment [11], 7.66%; in experiment [12] it was 2.52%. Moreover, the inhibition in experiment [13] was 7.94%; in experiment [14] it was 3.34%; in experiment [15] it was 4.2%; in [16] it was 3.73%; in experiment [17], 4.23%; in experiment [18] it was 2.15%. The values for the inhibition in experiment [19] and in experiment [20] were 3% and 1.44%, respectively.
On to `Cc1cc(-c2ccco2)cc(C)c1/C=C/c1cncc(-c2nn[nH]n2)c1`, for which the inhibition in experiment [1] is 0.08%; in experiment [2], -0.27%; in experiment [3] it was 2.81%; in [4] it was -0.75%; in experiment [5] it was 0.15%; in [6] it was -0.1%. Moreover, the inhibition is -1.43% in experiment [7]; 0.36% in experiment [8]; 0.72% in [9]; 0.5% in experiment [10]; 0.28% in experiment [11]; -3.37% in [12]. The inhibition in experiment [13] was -0.75%; in experiment [14], -0.32%; in experiment [15] it was -0.04%; in [16], 1.02%; in experiment [17] it was 0.6%; in experiment [18], 1.32%. The inhibition in experiment [19] stood at 2.18%; in [20] it was 3.63%.
`COc1cc(C=NNc2ncnc3c2cnn3Cc2ccccc2)ccc1O`: the inhibition in [1] is 9.8%; in experiment [2] it was 3.11%; in experiment [3], 9.48%; in experiment [4] it was 3.37%; in [5] it was 8.92%; in experiment [6], -4.67%. The inhibition in experiment [7] was -1.79%; in experiment [8], 5.54%; in experiment [9], 19.6%; in experiment [10], 5.36%; in experiment [11], 17.7%; in [12] it was -2.83%. Also, the inhibition is 1.68% in [13]; -0.49% in experiment [14]; 2.59% in experiment [15]; -0.98% in experiment [16]; -0.48% in [17]; 2.37% in experiment [18]. In addition, the inhibition in [19] is -6.99%; in experiment [20], -2.79%.
Take `Fc1ccc(-c2ncn(C3CCNCC3)c2-c2ccnc(Oc3ccccc3)n2)cc1`: the inhibition in experiment [1] was -4.71%; in [2], -2.73%; in experiment [3], -2.33%; in experiment [4], -4.97%; in experiment [5], -5.21%; in experiment [6], 1.43%. Further, the inhibition in experiment [7] was 0.78%; in experiment [8], -1.47%; in experiment [9], -2.08%; in [10], -2.46%; in [11], -1.88%; in [12] it was -7.18%. Moreover, the inhibition was -6.2% in experiment [13]; 0.38% in [14]; 2.3% in [15]; 2.78% in experiment [18]; 6.09% in [19]; 2.44% in [20].
As for `CCn1c(-c2nonc2N)nc2c(C#CC(C)(C)O)ncc(OCC3CCNCC3)c21`, the inhibition was -1.7% in [1]; -3.13% in experiment [2]; 1.2% in experiment [3]; -4.04% in [4]; -0.01% in experiment [5]; 1.35% in [6]. In addition, the inhibition worked out at 1.98% in experiment [7]; 12.9% in experiment [8]; 53.9% in [9]; 11.9% in [10]; 55.4% in experiment [11]; 0.15% in [12]. Besides, the inhibition came to 19.7% in [13]; 1.95% in experiment [14]; 11.1% in [15]; 2.04% in experiment [16]; 2.67% in [17]; 5.25% in [18]. Further, the values for the inhibition in experiment [19] and in [20] were 4.1% and 5.07%, respectively.
Consider `COc1cc2c(cc1Nc1nc(Nc3ccsc3C(N)=O)c3cc[nH]c3n1)N(C(=O)CN(C)C)CCC2`, for which the inhibition in [1] was 2.92%; in [2], -1.83%; in experiment [3] it was 0.58%; in [4] it was -0.31%; in experiment [5] it was 4.64%; in [6], -0.67%. Further, the inhibition in experiment [7] is -2.75%; in experiment [8], 1.22%; in experiment [9], 0.89%; in experiment [10], 1.05%; in experiment [11] it was 2.63%; in experiment [12], -2.33%. The inhibition was found to be 5.85% in [13]; 2.25% in experiment [14]; 5.44% in experiment [15]; 3.02% in experiment [16]; 8.04% in experiment [17]; 2.93% in experiment [20].
For `COc1cccc(COc2cc(-n3cnc4ccccc43)sc2C(N)=O)c1`, the inhibition in experiment [1] was -0.91%; in [2] it was 0.34%; in [3] it was -0.09%; in [4] it was -0.5%; in [5] it was -2.7%; in experiment [6] it was -0.21%. The inhibition is -2.08% in experiment [7]; 1.06% in experiment [8]; 3.48% in [9]; 0.09% in [10]; 2.12% in [11]; -6.56% in experiment [12]. The inhibition is 1.66% in experiment [13]; -0.59% in [14]; 2.84% in experiment [15]; 2.36% in experiment [16]; -2.62% in experiment [17]; 1.13% in experiment [18]. In addition, the inhibition in [19] is 1.97%; in experiment [20] it was 2.69%.
